Reference: PubChem BioAssay AID624418 (National Center for Advancing Translational Sciences (NCATS), 2012)
The whole screen tested about 410,000 compounds, of which about 530 (0.13%) were called active. Another 5% or so got no clear call; they are omitted. What follows is part of a selection rich in actives, with near analogues and random picks from the rest. Where a call stands in place of a potency, no number is given. Values without a mark were called inactive. Calls come from the whole dose curve; as a rule, active = well fitted inhibition curve with a large enough effect; inconclusive = small, poorly fitted or top-dose-only effect, or another doubt; inactive = no such curve, though single readings can be large or run the other way.

Assay: qHTS of GLP-1 Receptor Inverse Agonists: Cytotox Screen;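 note: loss of luciferase light is scored as toxicity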
Conditions: HEK293 cAMP-luciferase reporter cells, luminescence, 24 h; series mostly up to 38.3 µM
Summary of the method: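 MLSMR compounds, 24 hr on cells at 37 deg C/5% CO2; luminescence after luciferase reagent (12 min RT). Inhibition counted as the undesired cytotoxic outcome.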
Potency is the fitted concentration of half-maximal effect.

SMILES | Potency | activity change, negative = inhibition
COc1ccccc1Nc1c2c(nc3ccc(NC(=O)/C=C/c4cc(OC)c(OC)c(OC)c4)cc13)CCCC2 | 4.47 µM (active) | –
Cc1ccc(NC(=O)C2CCN(S(=O)(=O)c3cc(-c4noc(C)n4)ccc3C)CC2)c(C)c1 | inactive | –
Cc1cccc(NC(=O)c2ccc(F)c(S(=O)(=O)N(C)C3CCCCC3)c2)c1 | inactive | –
Cc1nc2c(-c3ccccc3)c(C)nn2c(C)c1CCC(=O)NCCc1ccccc1 | inactive | –
COc1ccc(Cn2c(C(=O)O)c(CNCCc3cccs3)c3ccc(OC)cc32)cc1 | inactive | –
Cc1ccc(-n2c(=O)c3cccnc3n2CC(=O)Nc2ccccc2C(F)(F)F)cc1C | inactive | –
CCCCn1cc(S(=O)(=O)c2ccc(OCC)cc2)c(=O)c2cc(OC)c(OC)cc21 | inactive | –
O=C(NC1CCN(Cc2ccccc2)CC1)c1ccc(Cn2c(=O)c3ccccc3n(Cc3cccc(F)c3)c2=O)cc1 | inactive | –
C/C(=N\NC(=O)c1ccc(CSc2nc(C)cc(C)n2)cc1)C1CCCCC1 | inactive | –
CC(C)CC(=O)NCC(c1ccc2c(c1)OCO2)N1CCN(c2ccc(F)cc2)CC1 (configuration not stated) | inactive | –
Cc1c(C(=O)NCCN2CCOCC2)sc2nc(-c3ccc(F)cc3)cn12 | inactive | –
CCCNC(=O)c1ccc(Cn2c(SCC(N)=O)nc3ccccc3c2=O)cc1 | inactive | –
O=S(=O)(c1ccc2nc(N3CCN(c4cccc(Cl)c4)CC3)ccc2c1)N1CCCCC1 | inactive | –
Cc1ccc2nc(COc3cccc(NC(=O)c4ccccc4Cl)c3)cc(=O)n2c1 | inactive | –
Cc1cc(-c2ccc(C)c(S(=O)(=O)N3c4ccccc4CC3C)c2)on1 (configuration not stated) | inactive | –
CCOc1ccc(CCNC(=O)CN(c2ccc(C)cc2)S(=O)(=O)N(C)C)cc1OCC | inactive | –
Cc1cc2c(cc3c(SCc4cccc(Cl)c4)nnc(C)n32)o1 | inactive | –
COc1ccc(C)cc1N(CC(=O)N1CCC(C)CC1)S(=O)(=O)c1ccc(C)cc1 | inactive | –
O=C(/C(=C/c1cccc(Cl)c1)c1nc2ccccc2[nH]1)c1ccccc1 | 10 µM (active) | –
CCOCCCNC(=O)c1c(NC(=O)Cc2coc3c(C)c(C)ccc23)sc2c1CCC2 | inactive | –
CC(CNC(=O)c1nnc(Cc2cccc(F)c2)o1)c1ccccc1 (configuration not stated) | inactive | –
CCc1ccccc1N1CN(Cc2ccco2)CNC1=S | inactive | –
COc1cc(C(=O)N2CCN(C(=O)COc3cccc(C)c3)CC2)cc(OC)c1OC | inactive | –
O=C(Nc1cccc(Cl)c1)c1csnn1 | inactive | –
COc1ccc(-c2noc(CSc3nc4ccc(C)cc4[nH]3)n2)cc1 | inactive | –

SMILES | Potency | activity change, negative = inhibition
Cc1ccc(Nc2c(-c3ccc(Cl)cc3)nc3sccn23)c(C)c1 | inactive | –
CCCCCn1c(=O)[nH]c2cc(C(=O)Nc3cc(C)cc(C)c3)ccc2c1=O | inactive | –
COc1cc(OC)cc(C(=O)NCCc2csc3nc(-c4ccccc4F)nn23)c1 | inactive | –
COc1ccc(C(=O)CSc2c(C(C)C)cnc3c2c(=O)n(C)c(=O)n3C)cc1 | inactive | –
Cc1c(CNC2CCCCC2)c(C(=O)O)c(C)n1Cc1cccc(Cl)c1 | inactive | –
COc1ccc(NC(=O)CCCc2nnc3n(CCC(C)C)c(=O)c4sccc4n23)c(OC)c1 | inactive | –
CCOc1ccc(S(=O)(=O)c2cn(Cc3ccc(OC)cc3)c3ccc(F)cc3c2=O)cc1 | inactive | –
CC/C(=N\NC(=S)NC(C)C)c1ccc(OC(F)F)cc1 | 4.47 µM (active) | –
CCCN(CCC)CCCNC(=O)Cn1ncc2c3ccccc3n(Cc3ccccc3)c2c1=O | inactive | –
Cc1ccccc1-c1nc2cc(NC(=O)c3cccc(OCCC(C)C)c3)ccc2o1 | inactive | –
CCCC1CCC(=NNC(=S)NCCc2ccccc2)CC1 (configuration not stated) | 4.47 µM (active) | –
CCC1CCCCN1S(=O)(=O)c1ccc(NC(=O)c2cc(=O)c3ccccc3o2)cc1 (configuration not stated) | inactive | –
CCc1ccc(NC(=O)CSc2nc3c([nH]c4ccccc43)c(=O)n2-c2cccc(OC)c2)cc1 | inactive | –
CCOC(=O)N1CCc2c(sc3c2c(=O)n(-c2ccc(CC)cc2)c(=O)n3C)C1 | inactive | –
Cc1ccc(Cl)cc1NC(=O)/C(C#N)=C\c1cn(Cc2ccc(F)cc2)c2ccccc12 | inactive | –
Cc1cc(C)cc(NS(=O)(=O)c2ccc3[nH]cc(C(=O)N4CCCCC4)c(=O)c3c2)c1 | inactive | –
O=C(CSc1cn(CC(=O)N2CCOCC2)c2ccccc12)Nc1ccccc1 | inactive | –
COc1ccc(NC(=O)Cn2c(=O)n(CCC(C)C)c(=O)c3cccnc32)cc1Cl | inactive | –
Cc1cc(C)cc(NC(=O)CCS(=O)(=O)c2cc3c4c(c2)CCN4C(=O)CC3)c1 | inactive | –
CC1(C(=O)N/N=C/c2cc3c(cc2Br)OCO3)CC1(Br)Br (configuration not stated) | inactive | –
COc1ccc(C(=O)COC(=O)CCCC(=O)Nc2cc(C(F)(F)F)ccc2Cl)cc1 | inactive | –
Cc1ccc(Nc2nnc(-c3ccc(C)c(S(=O)(=O)N4CCCCC4)c3)c3ccccc23)cc1 | inactive | –
COc1ccccc1NC(=O)c1cc(C2CC2)nc2c1c(C)nn2-c1ccc(C)cc1 | inactive | –
COc1ccc(-c2cc(C(F)(F)F)n3nc(-c4ccccc4)cc3n2)cc1OC | inactive | –
COc1ccc(-c2cc(-c3nc(-c4cc(OC)c(OC)c(OC)c4)no3)[nH]n2)c(OC)c1 | inactive | –

SMILES | Potency | activity change, negative = inhibition
COc1cccc(NC(=O)CSc2cc(=O)n(C)c3ccc(Cl)cc23)c1 | inactive | –
COc1ccc(C2NC(=O)N(C)C3=C2C(=O)N(c2ccc(C(=O)O)cc2)C3)cc1 (configuration not stated) | inactive | –
CCOC(=O)C1=CCC2C(=O)N(Cc3ccccc3)C(=O)C12 (configuration not stated) | inactive | –
Cc1ccc(NC(=O)Cn2c(=O)n(-c3ccccc3)c(=O)c3c4c(sc32)CCCC4)cc1 | inactive | –
Cc1ccc(S(=O)(=O)c2nnn3c2nc(N2CCN(c4ccccc4F)CC2)c2cc(Cl)ccc23)cc1C | inactive | –
Fc1ccc(-c2ccc(NCCN3CCOCC3)nn2)cc1 | 10 µM (active) | –
O=C(Cn1cnc2c(oc3ccccc32)c1=O)Nc1ccc(OC(F)(F)F)cc1 | inactive | –
Cc1ccc(CNC(=O)CCc2c(C)nc3c(c(C)nn3-c3ccccc3)c2C)cc1 | inactive | –
COc1ccc2c(c1)c(N1CCCC1=O)c(C(=O)Nc1ccccc1C(F)(F)F)n2C | inactive | –
O=C(NCc1ccccc1Cl)c1cccn1-c1nnc(N2CCCCC2)s1 | inactive | –
CC(C)Oc1ccc(NC(=O)c2cc3ccccc3o2)cc1 | inactive | –
O=C1/C(=C\c2ccc([N+](=O)[O-])cc2)CS(=O)(=O)C/C1=C/c1ccc([N+](=O)[O-])cc1 | 3.16 µM (active) | –
Cc1ccc2nc(COc3ccccc3NC(=O)Nc3ccc(F)c(Cl)c3)cc(=O)n2c1 | inactive | –
CNc1ccc(-c2nc(-c3ccco3)no2)cc1[N+](=O)[O-] | inactive | –
CC(C)(C)OC(=O)N1CCC(c2c(C(=O)N3CCN(c4cccc(Cl)c4)CC3)cnn2-c2cccc(Cl)c2)CC1 | inactive | –
CCCCCc1c(-c2ccc(OC)c(OC)c2)ncn1CCc1ccccc1OC | inactive | –
Cc1cc2c(cc1S(=O)(=O)CCC(=O)Nc1ccc(OC(F)(F)F)cc1)OCC(=O)N2 | inactive | –
COc1ccc(-c2noc(CSc3nc(C)cc(=O)[nH]3)n2)cc1OC | inactive | –
Oc1ccc2ccccc2c1N=Nc1nccs1 | 4.47 µM (active) | –
Cc1cccc(C(=O)Nc2ccc(S(=O)(=O)N3CCCCC3c3cccnc3)cc2)c1 (configuration not stated) | inactive | –
O=S(=O)([N-]c1nc2ccccc2nc1-[n+]1ccc(Cc2ccccc2)cc1)c1ccc(Br)s1 | 10 µM (active) | –
COc1ccc(CCNC(=O)CCCCn2c(=O)c3ccccc3n(Cc3ccccc3)c2=O)cc1OC | inactive | –
COc1cccc(NC(=S)NC(=O)c2c(Cl)c(C)nn2C)c1 | inactive | –
Cc1nn(-c2ccc(N3CCCCC3)nn2)c(C)c1CCC(=O)NCc1ccc(F)cc1 | inactive | –
COc1ccc(NC(=O)C(c2ccccc2)N2Cc3ccccc3C2=O)cc1 (configuration not stated) | inactive | –

SMILES | Potency | activity change, negative = inhibition
O=C(CNCc1ccc(Cl)cc1)Nc1cccc(C(=O)O)c1 | inactive | –
CCCCN1CC(c2nc3ccccc3n2CCCCOc2ccc(C)cc2C)CC1=O (configuration not stated) | inactive | –
COc1c(Cl)cc(Cl)cc1C(=O)Nc1cccc2cccnc12 | inactive | –
CCOc1ccc(C(NC(=O)c2cc(OC)c(OC)c(OC)c2)c2cc(Cl)c3cccnc3c2O)cc1 (configuration not stated) | inactive | –
CC(C)(C)C1CCc2c(sc(NC(=O)c3ccccc3F)c2C(=O)N2CCCCC2)C1 (configuration not stated) | inactive | –
N#C/C(=C\c1ccccc1F)c1nc2ccccc2c(=O)[nH]1 | inactive | –
COc1ccc(C(F)(F)F)cc1NC(=O)c1sc2nc(-c3cccs3)ccc2c1N | inactive | –
Cc1cccc(CSc2nc3ccncc3n2CC(=O)N(C)C2CCCCC2)c1 | inactive | –
CCOc1ccc(NC(=O)CCc2c(C)nn(-c3ccc(N4CCCC4)nn3)c2C)cc1 | inactive | –
CCN(CC(=O)Nc1ccc(Cl)c(S(=O)(=O)N(C)C)c1)Cc1nc2ccccc2c(=O)[nH]1 | – | 0.695% [at 0.307 µM]
CCCCC(CC)CNC(=O)C1CCN(S(=O)(=O)c2cccc3nsnc23)CC1 (configuration not stated) | inactive | –
CC1CC2=C(CC1/C=N/NC(N)=S)C(C)(C)CCC2 (configuration not stated) | 2.24 µM (active) | –
Cc1cc(NC(=O)CC(C)C)cc(-c2nc3ncccc3o2)c1O | inactive | –
Fc1ccc(CN2CCc3nc(Nc4ccccc4)ncc3C2)cc1F | inactive | –
CCc1ccc(NC(=O)c2cc(S(=O)(=O)N3CCCC(C)C3)cn2C)cc1 (configuration not stated) | inactive | –
CCc1ccc(NC(=O)Cn2c(=O)n(CCC(=O)NCc3ccc4c(c3)OCO4)c(=O)c3ccccc32)cc1 | inactive | –
Cc1ccc2oc3c(c(=O)c2c1)C(c1ccc([N+](=O)[O-])cc1)N(CCCN1CCOCC1)C3=O (configuration not stated) | inactive | –
COc1ccc(N(CC(=O)NCCc2ccc(Cl)cc2)S(=O)(=O)c2c(C)nn(C)c2C)cc1 | inactive | –
COc1ccccc1CNc1nc2ccc(Cl)cc2n2cnnc12 | inactive | –
CCOC(=O)c1c(NC(=O)/C=C/c2ccc(OC)cc2)sc2c1CCC(C)C2 (configuration not stated) | inactive | –
CCOC(=O)c1[nH]c(C)c(CCC(=O)NCc2ccccc2C)c1C | inactive | –
CCOc1ccc(C(=O)Nc2ccc3nc4c(c(Nc5ccccc5OC)c3c2)CCCC4)cc1 | inactive | –
